Reference: PubChem BioAssay (NCATS)
Records with an inconclusive call do not appear. Entries that show only a call come without a potency. Active and inactive are the calls of the source. The call rests on the fitted dose curve; in most records, active means well fitted cell-killing curve with a large enough effect; inconclusive means small, poorly fitted or top-dose-only effect; inactive means flat fitted curve, though single readings scatter.

Test: Quantitative highthroughput screen to assess conditional lethalithy of P12 Ichikawa cells grown in RPMI1640 with untreated serum (RPMI+s) (AID 1963881); further: nearly all actives have a fitted effect of over 35% in size
Conditions: ATP luminescence, 48 h; Potency: viability; series mostly up to 45.8 µM
Text: Assay Provider: Jason Cantor Ph.D.
Department of Biochemistry
University of Wisconsin-Madison, Madison, WI, USA
Chemical screening studies have identified drug sensitivities across hundreds of cancer cell lines but most putative therapeutics fail to translate. Discovery and development of drug candidates in models that more accurately reflect nutrient levels in human blood is a major challenge. Here we performed high-throughput screens in conventional versus Human Plasma-Like Medium (HPLM) to identify compounds that were "missed" when screening using the artificial culture condition. Sets of conditional anticancer compounds spanned phases of clinical development and included non-oncology drugs were assessed. […] We also traced conditional phenotypes for several chemotherapeutics to availability of HPLM-specific metabolites and confirmed others for compounds whose reported targets are encoded by nonessential genes. Our findings establish generalizable strategies for exploiting conditional lethality in HPLM to reveal therapeutic candidates and mechanisms of action in cancer cells.
Described herein are the results of each viability screens against three cell lines: NOMO1 (an acute myeloid leukemia cell line); P12-Ichikawa (a T-cell acute lymphoblastic leukemia); and SEM (a B-cell ALL). Each assay was screened using 3 different cell culture media: homemade human plasma-Like medium with 10% dialyzed fetal bovine serum (HPLM+ds); RPMI1640 with 10% untreated FBS and 5mM glucose (RPMI+s); and RPMI1640 with 10% dialyzed fetal bovine serum and 5 mM glucose (RPMI+ds).
PROTOCOL TABLE (as described by Inglese J, Shamu CE and Guy RK. 2007)
SEQUENCE No. (e.g., 1, 2, 3, etc.); […] (e.g., Cells, Incubation, Reagent, etc.); VALUE and DESCRIPTION.
1; Cells; 5 uL; white, solid bottom 1536-well Greiner assay plate.
2; Compounds; 23 nL; Kalypsis pin tool (Wako USA) equipped with a 1536-well pin head to transfer to the assay plates.
3; Incubation; 48 hours; 37C incubation.
4; Reagent; 3 uL; CellTiter Glo (Promega).
5; Incubation; 5 min, room temperature
6; Detection; Luminescence, Viewlux PerkinElmer.
NOTES (numbers refer to Sequence numbers above)
1. Briefly, 5 ul of cell reagent was dispensed using a Multidrop Combi Dispenser. The NOMO1 and SEM cells were plated at 500 cells/well and the P12-Ichikawa line at 1000 cells/well.
2. After seeding the cells, 23 nL of MIPE 4.1 library compounds (in DMSO) were added to each plate using a Kalypsys 1536 Pintool dispenser. Bortezomib at final concentration of […] and DMSO were added to each plate as positive and negative controls respectively. For each screen, MIPE 4.1 compounds were added over an eleven-point concentration range […] in 3-fold dilutions.
3. Each plate was covered with a stainless steel gasketed lid to prevent evaporation and incubated for 48 hour at 37C, 95% relative humidity, and 5% CO2.
4-5. Three microliter CellTilter-GloTM luminescent substrate mix (Promega) reagent was added to the assay plate and incubated at room temperature for 5 min.
6. The luminescence signal was measured using a ViewLux (PerkinElmer) multiplate reader with a 2 second exposure time per plate. Data for each compound were normalized as percent viability such that measurements for DMSO and the empty well controls in each plate were defined as 100% and 0%, respectively.
Potency means the concentration at half of the fitted maximal effect.

| SMILES | Potency |
| --- | --- |
| COc1ccc(C(=O)c2c(C)n(CCN3CCOCC3)c3cc(I)ccc23)cc1 | 4180 nM (active) |
| CC(C)N(CCNC(=O)CN1CCCC1=O)C(C)C | inactive |
| C[C@H]([C@H](O)CCC(C)(C)O)[C@H]1CC[C@@]2(O)C3=CC(=O)[C@@H]4C[C@@H](O)[C@@H](O)C[C@]4(C)[C@@H]3CC[C@]12C | inactive |
| CC[C@@H](C(N)=O)N1CCCC1=O | inactive |
| O=C1CCC[C@@H]2[C@H]3CCCN4CCC[C@@H](CN12)[C@@H]34 | inactive |
| CNCC(O)c1ccc(O)cc1 (stereo not given) | inactive |
| C[C@](O)(COc1ccc(C#N)cc1)C(=O)Nc1ccc(C#N)c(C(F)(F)F)c1 | inactive |
| CSCC[C@@H](NC(=O)[C@@H](Cc1ccccc1)NC(=O)CNC(=O)CNC(=O)[C@@H](N)Cc1ccc(O)cc1)C(=O)O | inactive |
| CN1CCN(C(=O)O[C@H]2c3nccnc3C(=O)N2c2ccc(Cl)cn2)CC1 | inactive |
| C[C@]12CC[C@@H]3[C@@H](CCC4=CC(=O)CC[C@@H]43)[C@@H]1CC[C@@H]2OC(=O)CCc1ccccc1 | inactive |
| O=C1C=CC[C@@H]2[C@H]3CCCN4CCC[C@@H](CN12)[C@@H]34 | inactive |
| Oc1ccc2c3c1O[C@H]1c4[nH]c5c(c4C[C@@]4(O)[C@@H](C2)N(CC2CC2)CC[C@]314)C[C@@]1(O)[C@H]2Cc3ccc(O)c4c3[C@@]1(CCN2CC1CC1)[C@H]5O4 | inactive |
| C[C@]12CC[C@H]3[C@@H](CCC4=CC(=O)CC[C@@]43C)[C@H]1CC[C@H]2OC(=O)CCC1CCCC1 | inactive |
| O=C1CC[C@@]2(O)[C@H]3Cc4ccc(O)c5c4[C@@]2(CCN3CC2CC2)[C@H]1O5 | inactive |
| CC(=O)OCC1=C(C(=O)O)N2C(=O)[C@@H](N)[C@@H]2SC1 | 1480 nM (active) |
| NC1=NC(=O)N2CC12 (stereo not given) | 5260 nM (active) |
| c1ccc(CCCN2CCN(CCOC(c3ccccc3)c3ccccc3)CC2)cc1 | 18700 nM (active) |
| Cc1[nH]nc2ccc(-c3cncc(OC[C@@H](N)Cc4c[nH]c5ccccc45)c3)cc12 | 1480 nM (active) |
| CCOc1ccccc1-n1c(C(C)N2CCN(C(=O)COc3ccc(Cl)cc3)CC2)nc2ccccc2c1=O (stereo not given) | 1480 nM (active) |
| Cn1cc(C2=C(c3cn(C4CCN(Cc5ccccn5)CC4)c4ccccc34)C(=O)NC2=O)c2ccccc21 | inactive |

| SMILES | Potency |
| --- | --- |
| COCC1(CO)C(=O)C2CCN1CC2 (stereo not given) | 16600 nM (active) |
| COC1(CS(=O)c2ccccc2)CCN(CCc2c[nH]c3ccc(F)cc23)CC1 (stereo not given) | inactive |
| CCOC(=O)c1cncn1[C@H](C)c1ccccc1 | inactive |
| Cc1ncc(OC[C@@]2(c3cccc(F)c3)C[C@H]2C(=O)Nc2ccc(F)cn2)c(C)n1 | inactive |
| CC(O)=C(C#N)C(=O)Nc1cc(Br)ccc1Br | inactive |
| C[C@]12CCC(=O)C=C1CC[C@@H]1[C@H]3CC[C@](C)(O)[C@@]3(C)CC[C@@H]12 | inactive |
| C[C@]12CC[C@H](O)CC1=CC[C@H]1[C@H]3CCC(=O)[C@@]3(C)CC[C@@H]12 | inactive |
| O=C(Oc1ccc([N+](=O)[O-])cc1)N1CCN(Cc2cccc(Oc3ccccc3)c2)CC1 | inactive |
| O=C(N[C@H]1CN2CCC1CC2)c1ccc(Cl)cc1 | inactive |
| Cc1cc(SCc2sc(-c3ccc(C(F)(F)F)c(F)c3)nc2C)ccc1OCC(=O)O | inactive |
| C[C@](O)(CS(=O)(=O)c1ccc(F)cc1)C(=O)Nc1ccc(C#N)c(C(F)(F)F)c1 | inactive |
| O=C(O)CNC(=O)c1c(O)c2ccccc2n(Cc2ccccc2)c1=O | inactive |
| CNC(=O)c1ccc(N2C(=S)N(c3ccc(C#N)c(C(F)(F)F)c3)C(=O)C23CCC3)cc1F | inactive |
| CC(C)(C)[C@]1(O)C[C@@H]2OC(=O)C[C@@]23C(=O)O[C@@H]2OC(=O)[C@H](O)C213 (stereo not given in full) | inactive |
| CC(=Cc1csc(C)n1)[C@@H]1C[C@H]2O[C@@H]2CCC[C@H](C)[C@@H](O)[C@@H](C)C(=O)C(C)(C)[C@@H](O)CC(=O)O1 | inactive |
| CCOC(=O)Nc1ccc(NCc2ccc(F)cc2)cc1N | inactive |
| CC(C)[C@]12O[C@@H]1[C@@H]1O[C@]13[C@]1(O[C@H]1C[C@@H]1C4=C(CC[C@@]13C)C(=O)OC4)[C@H]2O | 1.5 nM (active) |
| CC(NC(C)(C)C)C(=O)c1cccc(Cl)c1 (stereo not given) | inactive |
| CN(C)CCN(C)CCc1ccc(Cl)c(Cl)c1 | inactive |
| O=C(NCC1CCOCC1)c1cnc(Nc2ccc(Cl)cc2Cl)nc1C(F)(F)F | inactive |
